Where “and” joins values, the source holds several entries; their conditions need not be identical. Equal entries are not always repeated. Inconclusive results are not listed. A structure can be active in one record and inactive in another. Calls of active or inactive are those of the source. Unless noted, calls come from the whole dose curve; as a rule, active = well fitted curve in the direction sought with a large enough effect; inconclusive = small, poorly fitted or top-dose-only effect, or another doubt; inactive = no such curve, though single readings can be large; an effect the other way counts as inactive or inconclusive.

The target in experiment [1] is Thyrotropin-releasing hormone receptor (Homo sapiens) (UniProt P34981). The experiment in a line: qHTS for Small Molecule Agonists and Allosteric Enhancers of Human TRH Receptor: Validation Screen for Agonists (AID 493127;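 active = calcium activation more than 3 SD above the typical response in the agonist read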;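 note: intracellular calcium rise by fluo-8 fluorescence before TRH EC20 addition; 0% is about no effect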). The settings on record: TRH receptor agonist cell assay; at 2 µM; stronger effect = higher value. The method, boiled down:
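Kinetic fluorescence assay of agonist-induced calcium release: overnight-plated TRHR cells, room-temperature fluo-8 loading, baseline then compound addition with per-second reads.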
In general terms: In qHTS, concentration-response curves come from the screen itself.

The nature of experiment [2]: qHTS for Inhibitors of Cell Surface uPA Generation: Validation Assay (AID 493164).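 Note: RAW 264.7 macrophage cells exposed to compound for 18 h; 0% is about no effect.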 The following applies: mouse cells, plasminogen activation; series mostly up to 38.3 µM. The method, boiled down: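 Compounds are titrated over seven points (2.45 nM–38.3 uM final) onto pre-plated RAW 264.7 cells and incubated for 18 h. Retained intracellular ATP, measured with ATP-Lite, indicates blocked lethal factor entry.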

Experiment [3] addresses Galactokinase (Homo sapiens) (UniProt P51570). Briefly: qHTS Validation Assay for Inhibitors of Human Galactokinase (GALK) (AID 493189). Note: 0% is about no effect. The settings on record: purified human GALK enzyme activity, qHTS 7-point titration; series mostly up to 57.5 µM. The method, boiled down:
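GALK (5 nM) with 35 uM ATP and 100 uM galactose in HEPES pH 8.0 with MgCl2, NaCl, DTT and BSA. Reaction ran 1 h at room temperature. Residual ATP read by Kinase-Glo Plus luminescence.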

The nature of experiment [4]: Validation screen for small molecules that induce DNA re-replication in SW480 colon adenocarcinoma cells (AID 504364). Note: 0% is about no effect. The settings on record: DNA re-replication phenotype (high-content imaging); series mostly up to 46.1 µM. A digest of the protocol: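 Hoechst-stained SW480 nuclei, imaged at 405 nm excitation after 48 hr compound exposure, were counted for elevated DNA content as the re-replication signal.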

The target in experiment [5] is Peptidyl-prolyl cis-trans isomerase NIMA-interacting 1 (Homo sapiens) (UniProt Q13526). The experiment in a line: qHTS Validation Assay to Find Inhibitors of Pin1 (AID 504536; active = well fitted inhibition curve with a large enough effect in the polarisation, with a control signal flat, not every such curve was filed as active; the % refers to the polarisation;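 note: 0% = full Pin1 enzyme wells and -100% = no-enzyme wells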). The settings on record: Pin1 fluorescence polarization peptide binding assay; series mostly up to 57.5 µM. The method, boiled down: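 Fluorescence polarization competition: compounds (titration) displace HiFluor-488-labeled Pin1-1b peptide from Pin1 (0.3 uM final) in pH 7.5 HEPES buffer with DTT, 10 min at room temperature; %Activity normalized to no-enzyme wells, curves fitted.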

For experiment [6], the target named is Phosphoglycerate kinase, glycosomal (Trypanosoma brucei brucei) (UniProt P07378). The experiment in a line: qHTS Validation Assay to Find Inhibitors of Phosphoglycerate Kinase (AID 504547).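 Note: control wells lack PGK and mark full inhibition.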 The settings on record: enzymatic PGK inhibition, coupled luminescence read-out; series mostly up to 57.5 µM. The method, boiled down: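 Compounds are pinned into the substrate/PGK mixture, and GAPDH (100nM final) is added to start the reaction by producing 1,3-BPG. After 60 minutes at room temperature, Kinase-Glo Plus is added and luminescence is measured 10 minutes later.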

Experiment [7] deals with phosphoglycerate mutase (Leishmania major) (UniProt Q4Q090). Briefly: qHTS Validation Assay to Find Inhibitors of Phosphoglycerate Mutase (AID 504548).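 Note: end-point luminescence from Kinase-GloPlus after the PGAM reaction; % is set by controls: 0 for no effect and ±100 for the full control effect.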 The following applies: biochemical enzyme activity; series mostly up to 57.5 µM. A digest of the protocol: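 L. major PGAM (1.25nM final) was added to substrate buffer and pinned compound, incubated 45 minutes at room temperature, then Kinase-GloPlus added; luminescence read after 10 minutes. Buffer: 100 mM TEA pH 7.6, 5 mM MgCl2, 0.01% Tween-20.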

A short description of experiment [8]: Inducers of the Endoplasmic Reticulum Stress Response (ERSR) in human glioma: Validation (AID 504836). Note: 0% is about no effect. The settings on record: human glioma cells, ER stress response reporter; series mostly up to 38.3 µM. The method, boiled down: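 Stably transfected U87-MG glioma cells carrying a GRP78-based luciferase sensor; 16 h compound incubation. Luminescence end-point read 10 min after Bright-Glo addition at room temperature.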

Experiment [9] has as its target Ubiquitin carboxyl-terminal hydrolase 1 (Homo sapiens) (UniProt O94782). The experiment in a line: Inhibitors of USP1/UAF1: Pilot qHTS (AID 504865). Note: nearly all actives have a fitted effect of over 35% in size. Note: potency is the fitted concentration of half-maximal effect. The settings on record: purified USP1/UAF1, Ub-rhodamine cleavage fluorescence; series mostly up to 114 µM. A digest of the protocol: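 USP1/UAF1 complex at 1 nM preincubated 15 min at room temperature with compound, then Ub-Rho substrate added at 150 nM final. Fluorescence (480/540 nm) read kinetically in 50 mM HEPES pH 7.8, 0.5 mM EDTA, 1 mM TCEP, 0.1 mg/ml BSA, 0.01% Tween-20.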

A short description of experiment [10]: qHTS for Inhibitors of ATXN expression: Validation of Cytotoxic Assay (AID 588349). Note: potency is the fitted concentration of half-maximal effect. The settings on record: cytotoxicity counter-screen for ATXN expression inhibitors, cell viability; series mostly up to 57.1 µM. A digest of the protocol: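 Toxicity of test compounds toward HEK293 cells is scored from cellular ATP content measured by CellTiter Glo. Cells receive titrated doses and incubate 72 hr at 37 degrees C beforehand.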

Experiment [11] in a line: qHTS for Inhibitors of ATXN expression: Validation (AID 588378). Note: % is set by controls: 0 for no effect and ±100 for the full control effect; nearly all actives have a fitted effect of over 75% in size. The following applies: cell-based ATXN2 expression reporter assay, luminescence; series mostly up to 57.1 µM. A digest of the protocol: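 HEK293 cells carrying ATXN2-firefly luciferase reporter, treated with compound 24 h at 37 °C. Viability read first by CellTiter-Fluor (405/525 nm), then reporter expression by Bright-Glo luminescence; controls were a known ATXN2 expression inhibitor and a luciferase inhibitor.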

The target in experiment [12] is DNA dC->dU-editing enzyme APOBEC-3G (Homo sapiens) (UniProt Q9HC16). The experiment in a line: qHTS for inhibitors of Vif-A3G interactions: Validation (AID 588379). Note: 0% is about no effect. The following applies: Vif-A3G protein interaction assay; series mostly up to 46.1 µM. The method, boiled down:
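Yellow fluorescence (Ex 488, Em 500-530) of Vif-coexpressing HeLa A3G-eYFP cells, scanned by Acumen cytometer, reports blocked A3G degradation. Cells plated at 700/well overnight at 37 deg C before compound addition, then a further overnight compound incubation at 37 deg C.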

Experiment [13] deals with Estrogen receptor (Homo sapiens) (UniProt P03372). The experiment in a line: qHTS assay for small molecule antagonists of estrogen receptor alpha signaling (AID 588513; active = well fitted curve in the direction sought with a large enough effect in the signal ratio, with a control signal flat, not every such curve was filed as active; the % refers to the signal ratio; note: % is set by controls: 0 for no effect and ±100 for the full control effect). The settings on record: ER-alpha-UAS-bla HEK293, beta-lactamase ratio, antagonist mode; series mostly up to 76.9 µM. The method, boiled down: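 ER-alpha-UAS-bla GripTite HEK 293 cells in 2% charcoal/dextran-treated FBS medium; compounds titrated (1:2, duplicate), then stimulated with 0.5 nM 17-beta-estradiol for 18 h at 37C. CCF4 beta-lactamase fluorescence; Hill-fit IC50 and efficacy.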

The target is the same in experiment [14]. Briefly: qHTS assay for small molecule agonists of estrogen receptor alpha signaling (AID 588514; calls by dose curve;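 note: 0% = vehicle only and 100% = reference agonist; nearly all actives have a fitted effect of over 70% in size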). The following applies: ER-alpha-UAS-bla HEK293, beta-lactamase ratio, 18 h; series mostly up to 76.8 µM. The method, boiled down:
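Fluorescence from CCF4 cleavage reports ER-alpha-driven beta-lactamase expression in HEK 293 cells treated 18 hrs at 37 C. Data normalized to 17-beta-estradiol (20 nM) and DMSO, fitted to Hill equation.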

Experiment [15] has as its target Androgen receptor (Homo sapiens) (UniProt P10275). Briefly: qHTS assay for small molecule agonists of androgen receptor signaling (AID 588515; active = well fitted curve in the direction sought with a large enough effect in the signal ratio, with a control signal flat; the % refers to the signal ratio; note: % is set by controls: 0 for no effect and ±100 for the full control effect). The settings on record: AR-UAS-bla HEK293, beta-lactamase ratio, agonist 16 h; stronger effect = higher value. The method, boiled down:
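Stimulation of an AR-responsive β-lactamase reporter in GripTite HEK293 cells was measured after 16 h compound exposure at 37 °C, via CCF4 fluorescence after 2 h RT. EC50 from Hill fits, normalized to R1881 at 30 nM.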

Experiment [16] shares this target. The experiment in a line: qHTS assay for small molecule antagonists of androgen receptor signaling (AID 588516; active = well fitted curve in the direction sought with a large enough effect in the signal ratio, with a control signal flat, not every such curve was filed as active; the % refers to the signal ratio; note: % is set by controls: 0 for no effect and ±100 for the full control effect). The settings on record: AR-UAS-bla HEK293, beta-lactamase ratio, antagonist mode, 16 h; series mostly up to 76.8 µM. A digest of the protocol: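 AR-UAS-bla GripTite HEK 293 cells (2000/well) treated with compound titrations plus 10 nM R1881 for 16 h at 37C. Beta-lactamase read by CCF4 FRET (460/530 nm); IC50 from Hill fits, normalized to R1881 and DMSO control wells.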

Experiment [17] can be described thus: Nrf2 qHTS screen for inhibitors: Validation (AID 493153; active = well fitted inhibition curve with a large enough effect in the main read-out, with a control signal flat, not every such curve was filed as active). The following applies: A549 ARE-Fluc reporter, 18-24 h; Potency: luciferase luminescence; viability change: measured here: cytotoxicity max response; luciferase luminescence, at 46.1 µM (top of the series). The method, boiled down:
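In this counterscreened reporter format, each well gives two signals: CellTiter-Fluor fluorescence for cytotoxicity and ARE-luciferase luminescence for Nrf2 function. A549 ARE_Fluc cells in 5% FBS OPTI-MEM were exposed to compound titrations for 18-24 h.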

Chain of phosphoglycerate mutase (Leishmania major) (Q4Q090 1-553): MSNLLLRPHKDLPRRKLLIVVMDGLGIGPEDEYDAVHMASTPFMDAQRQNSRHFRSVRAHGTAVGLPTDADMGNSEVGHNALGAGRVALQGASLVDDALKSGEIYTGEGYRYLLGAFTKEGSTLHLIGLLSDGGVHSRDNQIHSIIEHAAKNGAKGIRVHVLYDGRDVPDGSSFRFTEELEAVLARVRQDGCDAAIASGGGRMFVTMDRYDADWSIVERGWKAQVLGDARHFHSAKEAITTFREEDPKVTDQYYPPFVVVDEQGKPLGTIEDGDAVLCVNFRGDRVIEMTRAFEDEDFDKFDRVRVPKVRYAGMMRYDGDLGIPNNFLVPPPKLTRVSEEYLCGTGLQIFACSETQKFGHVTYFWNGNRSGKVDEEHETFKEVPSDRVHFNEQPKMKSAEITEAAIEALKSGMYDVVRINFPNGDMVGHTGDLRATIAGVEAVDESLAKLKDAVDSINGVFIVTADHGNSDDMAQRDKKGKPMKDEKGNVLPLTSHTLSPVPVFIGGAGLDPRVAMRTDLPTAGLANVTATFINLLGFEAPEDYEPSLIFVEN
Chain of DNA dC->dU-editing enzyme APOBEC-3G (Homo sapiens) (Q9HC16 whole entry, looked up): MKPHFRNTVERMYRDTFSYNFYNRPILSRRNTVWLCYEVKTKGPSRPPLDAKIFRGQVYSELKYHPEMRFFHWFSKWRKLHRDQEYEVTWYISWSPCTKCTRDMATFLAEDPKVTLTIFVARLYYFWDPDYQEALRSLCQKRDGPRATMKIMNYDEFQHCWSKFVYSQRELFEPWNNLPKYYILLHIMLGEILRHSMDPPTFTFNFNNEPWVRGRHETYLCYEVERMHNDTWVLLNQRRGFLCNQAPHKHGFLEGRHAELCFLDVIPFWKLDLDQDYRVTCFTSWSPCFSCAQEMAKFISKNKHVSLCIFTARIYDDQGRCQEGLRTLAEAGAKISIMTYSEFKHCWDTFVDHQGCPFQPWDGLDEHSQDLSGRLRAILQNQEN
Chain of Peptidyl-prolyl cis-trans isomerase NIMA-interacting 1 (Homo sapiens) (Q13526 whole entry, looked up): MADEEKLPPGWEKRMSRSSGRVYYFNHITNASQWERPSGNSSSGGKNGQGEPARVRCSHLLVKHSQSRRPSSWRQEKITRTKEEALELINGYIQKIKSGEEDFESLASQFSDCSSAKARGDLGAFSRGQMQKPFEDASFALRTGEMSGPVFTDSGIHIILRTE
Chain of Galactokinase (Homo sapiens) (P51570 whole entry, looked up): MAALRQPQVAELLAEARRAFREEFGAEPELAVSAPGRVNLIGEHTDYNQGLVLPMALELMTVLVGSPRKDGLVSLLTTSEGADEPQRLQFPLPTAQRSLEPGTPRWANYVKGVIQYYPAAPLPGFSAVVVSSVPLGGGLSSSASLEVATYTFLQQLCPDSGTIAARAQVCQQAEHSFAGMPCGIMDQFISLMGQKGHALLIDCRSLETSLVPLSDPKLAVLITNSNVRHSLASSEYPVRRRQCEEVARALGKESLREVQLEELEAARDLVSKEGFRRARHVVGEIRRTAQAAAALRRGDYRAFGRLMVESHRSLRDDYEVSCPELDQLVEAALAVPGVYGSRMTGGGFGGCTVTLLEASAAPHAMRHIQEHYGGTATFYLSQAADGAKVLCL
Chain of Thyrotropin-releasing hormone receptor (Homo sapiens) (P34981 whole entry, looked up): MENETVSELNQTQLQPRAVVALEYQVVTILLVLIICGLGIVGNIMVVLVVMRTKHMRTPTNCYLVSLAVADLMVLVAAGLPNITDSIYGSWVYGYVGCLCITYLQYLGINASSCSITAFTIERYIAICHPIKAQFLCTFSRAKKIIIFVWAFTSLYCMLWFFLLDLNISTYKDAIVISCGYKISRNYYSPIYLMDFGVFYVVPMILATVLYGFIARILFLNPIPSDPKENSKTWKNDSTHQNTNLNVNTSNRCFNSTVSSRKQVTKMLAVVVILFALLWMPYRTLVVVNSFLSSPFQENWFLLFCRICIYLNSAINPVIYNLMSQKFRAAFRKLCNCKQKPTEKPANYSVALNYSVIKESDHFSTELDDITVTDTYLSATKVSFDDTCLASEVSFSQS
Chain of Ubiquitin carboxyl-terminal hydrolase 1 (Homo sapiens) (O94782 whole entry, looked up): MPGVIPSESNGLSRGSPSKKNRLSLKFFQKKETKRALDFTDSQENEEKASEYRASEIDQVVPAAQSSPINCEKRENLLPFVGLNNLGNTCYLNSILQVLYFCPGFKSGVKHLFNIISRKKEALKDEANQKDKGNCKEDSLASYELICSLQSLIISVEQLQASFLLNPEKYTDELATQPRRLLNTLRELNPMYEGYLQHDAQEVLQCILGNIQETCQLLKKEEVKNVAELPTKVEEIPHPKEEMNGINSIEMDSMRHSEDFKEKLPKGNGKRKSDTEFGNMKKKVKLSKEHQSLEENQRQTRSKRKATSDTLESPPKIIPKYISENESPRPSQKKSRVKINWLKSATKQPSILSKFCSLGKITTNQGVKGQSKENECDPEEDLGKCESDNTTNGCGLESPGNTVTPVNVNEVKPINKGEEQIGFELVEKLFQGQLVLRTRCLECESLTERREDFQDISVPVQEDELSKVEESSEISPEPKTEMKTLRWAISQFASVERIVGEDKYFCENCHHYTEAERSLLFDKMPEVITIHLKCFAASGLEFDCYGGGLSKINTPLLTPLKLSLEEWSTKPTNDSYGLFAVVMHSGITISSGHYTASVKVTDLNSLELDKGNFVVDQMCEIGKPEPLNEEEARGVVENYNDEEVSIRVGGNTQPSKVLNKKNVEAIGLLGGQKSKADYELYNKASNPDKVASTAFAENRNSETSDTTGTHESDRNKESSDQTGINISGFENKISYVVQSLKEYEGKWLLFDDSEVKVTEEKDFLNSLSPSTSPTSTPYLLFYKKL
Chain of Phosphoglycerate kinase, glycosomal (Trypanosoma brucei brucei) (P07378 whole entry, looked up): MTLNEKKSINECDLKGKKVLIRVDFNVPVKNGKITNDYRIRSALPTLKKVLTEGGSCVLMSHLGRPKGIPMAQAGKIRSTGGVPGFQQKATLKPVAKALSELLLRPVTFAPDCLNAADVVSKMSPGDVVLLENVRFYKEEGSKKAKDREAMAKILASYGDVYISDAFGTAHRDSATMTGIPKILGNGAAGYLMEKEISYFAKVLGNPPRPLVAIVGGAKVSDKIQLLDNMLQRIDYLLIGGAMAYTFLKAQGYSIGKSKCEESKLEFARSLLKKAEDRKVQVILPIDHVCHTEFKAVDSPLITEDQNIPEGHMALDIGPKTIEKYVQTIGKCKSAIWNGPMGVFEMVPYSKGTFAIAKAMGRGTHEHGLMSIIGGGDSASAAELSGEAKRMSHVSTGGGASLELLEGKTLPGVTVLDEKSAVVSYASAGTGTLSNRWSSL
Chain of Androgen receptor (Homo sapiens) (P10275 whole entry, looked up): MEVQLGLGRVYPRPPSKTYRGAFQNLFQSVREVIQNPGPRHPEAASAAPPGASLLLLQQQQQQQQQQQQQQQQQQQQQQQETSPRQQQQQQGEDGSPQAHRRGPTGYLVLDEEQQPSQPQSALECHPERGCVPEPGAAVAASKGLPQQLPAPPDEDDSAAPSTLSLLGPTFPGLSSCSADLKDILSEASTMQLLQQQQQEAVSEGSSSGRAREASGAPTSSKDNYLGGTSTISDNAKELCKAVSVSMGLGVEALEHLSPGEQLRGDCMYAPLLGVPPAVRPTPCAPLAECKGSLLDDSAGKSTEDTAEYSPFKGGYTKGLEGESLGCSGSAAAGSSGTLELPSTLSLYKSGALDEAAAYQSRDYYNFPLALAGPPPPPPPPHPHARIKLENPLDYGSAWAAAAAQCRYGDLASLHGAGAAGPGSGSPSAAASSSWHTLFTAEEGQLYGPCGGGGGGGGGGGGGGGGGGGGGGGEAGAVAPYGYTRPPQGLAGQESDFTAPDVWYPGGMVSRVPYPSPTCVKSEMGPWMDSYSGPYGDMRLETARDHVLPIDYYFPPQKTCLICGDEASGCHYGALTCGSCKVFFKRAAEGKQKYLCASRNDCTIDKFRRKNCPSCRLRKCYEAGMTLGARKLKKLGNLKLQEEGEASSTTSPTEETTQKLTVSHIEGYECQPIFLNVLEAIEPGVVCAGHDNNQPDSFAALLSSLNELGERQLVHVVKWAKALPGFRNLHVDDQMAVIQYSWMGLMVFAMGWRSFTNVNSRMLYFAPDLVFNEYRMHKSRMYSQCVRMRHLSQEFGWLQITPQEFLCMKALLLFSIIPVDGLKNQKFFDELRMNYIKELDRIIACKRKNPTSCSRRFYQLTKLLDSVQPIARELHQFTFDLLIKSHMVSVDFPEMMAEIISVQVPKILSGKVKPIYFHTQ
Chain of Estrogen receptor (Homo sapiens) (P03372 whole entry, looked up): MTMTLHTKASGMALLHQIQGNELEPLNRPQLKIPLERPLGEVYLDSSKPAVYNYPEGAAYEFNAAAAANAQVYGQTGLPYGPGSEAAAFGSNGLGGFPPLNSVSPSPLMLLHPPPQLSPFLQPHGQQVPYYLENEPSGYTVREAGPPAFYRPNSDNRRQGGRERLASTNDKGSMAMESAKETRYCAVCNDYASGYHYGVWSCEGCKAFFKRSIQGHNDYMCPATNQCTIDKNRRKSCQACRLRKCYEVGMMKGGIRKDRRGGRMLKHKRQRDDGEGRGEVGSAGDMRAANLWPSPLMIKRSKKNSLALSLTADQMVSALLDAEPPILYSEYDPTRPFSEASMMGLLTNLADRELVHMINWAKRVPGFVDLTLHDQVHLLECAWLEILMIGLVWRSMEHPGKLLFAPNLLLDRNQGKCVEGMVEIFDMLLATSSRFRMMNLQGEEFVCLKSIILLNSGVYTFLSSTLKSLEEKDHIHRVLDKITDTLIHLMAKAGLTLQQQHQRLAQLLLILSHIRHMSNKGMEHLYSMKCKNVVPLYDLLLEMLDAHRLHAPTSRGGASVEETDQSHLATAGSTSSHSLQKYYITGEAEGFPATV

On to `Nc1ccncc1`, for which the results for the activation in experiment [1] and in [15] were 1.19% (inactive) and -4.84% (inactive), respectively. Further, the outcome in [2], in [3], in experiment [7], in experiment [8], in [12] and in [13] was inactive. The outcome in [16] was inactive. Besides, the Potency entry in experiment [4], in [5], in experiment [6], in experiment [9], in [10] and in experiment [11] was “inactive” throughout. For the same compound, the Potency result in experiment [14] was “inactive”.

Consider `CC[N+](CC)(CC)CC`, for which the compound was classed as inactive in [3] and in experiment [8]. In addition, the Potency result in [4] and in experiment [9] was “inactive” each time.

As to `c1ccc2c(c1)OCC(C1=NCCN1)O2` (stereo not drawn), in experiment [1], the activation was 1.38% (inactive). The compound was classed as inactive in experiment [2], in experiment [3], in experiment [7] and in experiment [8]. Besides, the Potency result in experiment [4], in experiment [5], in [6] and in [9] was “inactive” each time. Besides, in [10], the Potency was 22.4 µM (active).

For `NCC(CC(=O)O)c1ccc(Cl)cc1` (stereo not drawn), the activation in experiment [1] was 0.125% (inactive). Moreover, the call in experiment [2], in [3], in experiment [7] and in [8] was inactive. The Potency result in experiment [4], in experiment [5], in [6], in experiment [9], in experiment [10] and in experiment [11] was “inactive” each time.

Take `COc1ccc(Cc2nccc3cc(OC)c(OC)cc23)cc1OC`: in [1], the activation is -0.312% (inactive). Further, the result in experiment [3] and in experiment [8] was inactive. The Potency result in experiment [4] is “inactive”. The Potency result in experiment [9] was “inactive and 50.1 µM (active)”.

On to `NCC(O)c1ccc(O)cc1` (stereo not drawn), for which the activation in experiment [1] is 0.812% (inactive). The Potency result in [17], in experiment [4], in [5], in experiment [6], in experiment [9] and in experiment [10] was “inactive” throughout. In experiment [11], the Potency entry is “inactive”. In addition, the viability change in experiment [17] was determined as 0.943%. For the same compound, the call in experiment [2], in experiment [3], in experiment [7] and in [8] was inactive.

`N#CC(C#N)=Cc1ccc(O)c(O)c1`: the activation in experiment [1] is 1.19% (inactive). Further, the result in [2], in [3], in [7], in experiment [8] and in experiment [12] was inactive. Moreover, the Potency entry in [4], in experiment [5], in [6], in [9], in experiment [10] and in experiment [11] was “inactive” in each case.

Regarding `CCCN1CCC[C@@H]2Cc3[nH]ncc3C[C@H]21`, the Potency result in experiment [17], in experiment [5], in experiment [6], in experiment [9], in experiment [10] and in [11] was “inactive” in each case. Besides, the viability change in [17] was 1.53% and 0.366%. For the same compound, the result in experiment [2], in experiment [7], in experiment [8] and in experiment [12] was inactive.

With `NCC1(CC(=O)O)CCCCC1`, in experiment [1], the activation was 1.12% (inactive). Moreover, the compound was called inactive in [2], in experiment [3], in experiment [7], in experiment [8] and in [12]. In addition, the Potency result in experiment [4], in [5], in experiment [6], in [9], in experiment [10] and in experiment [11] was “inactive” in each case.

As to `Cc1ccc(S(=O)(=O)N[C@@H](CCCCN)C(=O)CCl)cc1`, the activation in experiment [1] is -0.625% (inactive). The compound was classed as inactive in experiment [3], in experiment [7] and in experiment [8]. Moreover, the Potency result in experiment [4], in experiment [5], in experiment [6] and in experiment [11] was “inactive” throughout. For the same compound, the Potency in [9] is 50.1 µM (active) and 39.8 µM (active).

Source of the values: PubChem BioAssay (NCATS).
